Experimental findings from PubChem BioAssay are described below.

Active and inactive are the calls of the source. Unless noted, no rule for the calls is given here.

The subject of experiment [1] is Wnt5a (protein binding on small-molecule microarray). Put plainly: small molecules binding Wnt5a protein – biophysical, small-molecule microarray, 635/667 nm fluorescence, primary screen (AID 1142).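 Also: fluorescence read at 667 nm with signal to noise per printed feature.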 Particulars: 635 nm fluorescence, higher = more signal.
Experiment [2] is described as follows: ATP-based viability of Huh7 replicon cells – cell-based, CellTiter-Glo luminescence, basal, 48 h, cytotoxicity control for HCV replication inhibitor project, primary screen (AID 1143).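 Also: Huh7 hepatoma cells carrying a hepatitis C replication reporter with no stimulus; test concentration not given here.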 As to conditions: Huh7 HCV replicon, CellTiter-Glo luminescence, 48 h, higher = more signal, called active from +8 up or from −8 down unless noted. For orientation: A replicon is a self-replicating genome or part of one, used to study replication in cells.

Experiment [3] can be described thus: Pseudomonas biofilm growth suppression – PAO1 strain, BacTiter-Glo luminescence, LB-PBS, primary screen (AID 1144). As to conditions: P. aeruginosa PAO1 biofilm, 12 h, higher = more signal.
Experiment [4] can be described thus: basal CRE-LacZ reporter activity in PC12 – cell-based, unstimulated, primary screen (AID 1145). As to conditions: no forskolin, luminescence, 4.5 h; higher = more signal, called active from +8 up or from −8 down unless noted.
Experiment [5] in a line: forskolin-driven CRE-LacZ activity in PC12 – cell-based, CRE-LacZ reporter, forskolin-stimulated, primary screen (AID 1146).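 Also: PC12 cells with 6xCRE LacZ reporter stimulated by forskolin 10 µM; beta-galactosidase reporter signal reflecting CREB driven transcription.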 Particulars: luminescence, 4.5 h; higher = more signal, called active from +8 up or from −8 down unless noted.
For experiment [6], the target named is Streptavidin (Streptomyces avidinii) (UniProt P22629). Put plainly: compounds binding control protein streptavidin – biophysical, small-molecule microarray, 635/667 nm fluorescence, artefact control for SMM compound annotation, primary screen (AID 1147).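 Also: signal reflects streptavidin binding to arrayed compounds as a control protein.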 As to conditions: higher = more signal.
Experiment [7] can be described thus: probe aInhba binding on compound microarray – biochemical, small-molecule microarray, 635/667 nm fluorescence, primary screen (AID 1148).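 Also: score merges 667nm spot fluorescence with signal-to-noise for antibody binding to printed compounds.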 As to conditions: higher = more signal; small-molecule microarray, probe aInhba, fluorescence unless noted.
For experiment [8], the target named is Torsin-1A (Homo sapiens) (UniProt O14656). Put plainly: TOR1A wild-type binding on microarray – cell lysate, small-molecule microarray, lysate, 635/667 nm, primary screen (AID 1149). As to conditions: COS7 hTOR1A-WT lysate, 635 nm fluorescence, higher = more signal.
Experiment [9] has the same target. Put plainly: torsin A mutant lysate binding on microarrays – cell lysate, small-molecule microarray, COS7 lysate, 635/667 nm fluorescence, primary screen (AID 1150).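 Also: score pools 667 nm emission and signal to noise measuring lysate protein binding.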 Particulars: COS7 hTOR1A mutant lysate, 635 nm fluorescence, higher = more signal.
Experiment [10] relates to Sonic hedgehog protein (Shh). Put plainly: Sonic hedgehog microarray binding compounds – biochemical, small-molecule microarray, 635/667 nm fluorescence, primary screen (AID 1151).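 Also: Shh protein binding to compounds spotted on small-molecule microarray slides; score combines spot fluorescence intensity with signal-to-noise across triplicate slides.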 As to conditions: 635 nm fluorescence, higher = more signal.
Experiment [11] in a line: optical density shifts of acrAB sulA E. coli – strain DRC41, OD650, 48 h, E. coli filamentation inducer project, primary screen (AID 1152).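 Also: E. coli MC1000 strain DRC41 lacking acrAB efflux pump and sulA.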 Particulars: higher = more signal, called active from +8 up or from −8 down unless noted.
A short description of experiment [12]: probe aLefty1 binding on compound microarray – biochemical, small-molecule microarray, 635/667 nm fluorescence, primary screen (AID 1153).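 Also: score merges spot fluorescence with signal-to-noise ratio from the scanned slide images.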 As to conditions: higher = more signal; small-molecule microarray, probe aLefty1, fluorescence unless noted.
A short description of experiment [13]: plasmodial surface anion channel blockers, osmotic lysis – cell-based, P. falciparum Indochina, OD700, 1 h, primary screen (AID 1154). As to conditions: P. falciparum Indochina infected RBC osmotic lysis; higher = more signal, called active from +8 up or from −8 down unless noted.
Experiment [14] in a line: plasmodial surface anion channel blockers, osmotic lysis – cell-based, P. falciparum Indochina, OD700, 2 h, primary screen (AID 1155).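 Also: lysis reports solute entry through the parasite surface anion channel PSAC.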 Particulars: P. falciparum Indochina infected erythrocytes; higher = more signal, called active from +8 up or from −8 down unless noted.
The nature of experiment [15]: changes in parasitized red cell lysis, either direction – P. falciparum Indochina, OD700, 3 h, PSAC antagonist project, primary screen (AID 1156). Particulars: P. falciparum-infected erythrocytes, osmotic lysis; higher = more signal, called active from +8 up or from −8 down unless noted.
The nature of experiment [16]: plasmodial surface anion channel blockers, osmotic lysis – cell-based, P. falciparum Indochina, OD700, 18 h, primary screen (AID 1157). Particulars: P. falciparum Indochina infected erythrocytes, osmotic lysis OD700, 18 h; higher = more signal, called active from +8 up or from −8 down unless noted.
Experiment [17] in a line: S6 kinase pathway phospho-S6 level changes – cell-based, A549, cytoblot, luminescence, serum-stimulated, primary screen (AID 1158).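 Also: serum-stimulated A549 lung adenocarcinoma cells; signal is phosphorylated S6 detected by cytoblot immunostaining with HRP secondary.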 Particulars: 5 h, higher = more signal.
For experiment [18], the target named is NADPH oxidase 2 (Homo sapiens) (UniProt P04839). Put plainly: compounds shifting NOX2 Amplex Red fluorescence – cell-based, HEK293-NOX2, PMA-stimulated, NOX inhibitor project, primary screen (AID 1159). Also: test concentration not given here. Particulars: 45 min; higher = more signal, called active from +8 up or from −8 down unless noted.
Experiment [19] addresses NADPH oxidase 4 (Homo sapiens) (UniProt Q9NPH5). As to the kind of experiment: compounds shifting NOX4 Amplex Red fluorescence – cell-based, HEK293-NOX4, tetracycline-induced, NOX inhibitor project, primary screen (AID 1160). Particulars: HEK293-NOX4, Amplex Red H2O2 fluorescence, 45 min; higher = more signal, called active from +8 up or from −8 down unless noted.
Experiment [20] deals with NADPH oxidase 5 (Homo sapiens) (UniProt Q96PH1). Put plainly: compounds shifting NOX5 Amplex Red fluorescence – cell-based, HEK293-NOX5, NOX inhibitor project, primary screen (AID 1161). Particulars: HEK293-NOX5, ionomycin, 45 min, higher = more signal.
NADPH oxidase 5 (Homo sapiens), sequence (Q96PH1 whole entry, looked up): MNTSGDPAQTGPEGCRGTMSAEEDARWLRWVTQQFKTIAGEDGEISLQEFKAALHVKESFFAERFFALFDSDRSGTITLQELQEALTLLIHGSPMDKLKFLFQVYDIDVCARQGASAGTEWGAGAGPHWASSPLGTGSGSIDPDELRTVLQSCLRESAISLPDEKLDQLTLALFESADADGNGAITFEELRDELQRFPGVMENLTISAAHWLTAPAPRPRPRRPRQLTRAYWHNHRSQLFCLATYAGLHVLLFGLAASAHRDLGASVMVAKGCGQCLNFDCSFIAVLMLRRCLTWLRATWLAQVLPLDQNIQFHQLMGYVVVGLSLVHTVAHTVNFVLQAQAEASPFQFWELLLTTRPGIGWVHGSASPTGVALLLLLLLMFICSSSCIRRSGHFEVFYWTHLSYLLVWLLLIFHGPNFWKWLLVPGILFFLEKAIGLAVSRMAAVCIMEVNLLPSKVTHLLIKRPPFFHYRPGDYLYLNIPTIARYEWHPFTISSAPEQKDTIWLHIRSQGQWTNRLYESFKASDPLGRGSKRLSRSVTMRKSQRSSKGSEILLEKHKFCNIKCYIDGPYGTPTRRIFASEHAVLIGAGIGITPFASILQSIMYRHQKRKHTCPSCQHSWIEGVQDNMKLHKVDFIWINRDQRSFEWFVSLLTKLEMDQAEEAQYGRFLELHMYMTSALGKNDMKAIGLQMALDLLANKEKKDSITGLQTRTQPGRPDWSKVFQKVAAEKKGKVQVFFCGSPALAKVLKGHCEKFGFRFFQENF

Torsin-1A (Homo sapiens), sequence (O14656 whole entry, looked up): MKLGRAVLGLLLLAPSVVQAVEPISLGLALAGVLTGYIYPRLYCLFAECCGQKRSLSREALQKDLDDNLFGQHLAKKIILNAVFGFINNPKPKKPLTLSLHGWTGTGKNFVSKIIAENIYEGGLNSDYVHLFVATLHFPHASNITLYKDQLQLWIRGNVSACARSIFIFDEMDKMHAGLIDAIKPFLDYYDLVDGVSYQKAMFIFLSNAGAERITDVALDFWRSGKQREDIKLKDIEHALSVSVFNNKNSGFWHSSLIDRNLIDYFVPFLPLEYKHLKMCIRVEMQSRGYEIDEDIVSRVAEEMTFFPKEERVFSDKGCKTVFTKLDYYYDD
NADPH oxidase 2 (Homo sapiens), sequence (P04839 whole entry, looked up): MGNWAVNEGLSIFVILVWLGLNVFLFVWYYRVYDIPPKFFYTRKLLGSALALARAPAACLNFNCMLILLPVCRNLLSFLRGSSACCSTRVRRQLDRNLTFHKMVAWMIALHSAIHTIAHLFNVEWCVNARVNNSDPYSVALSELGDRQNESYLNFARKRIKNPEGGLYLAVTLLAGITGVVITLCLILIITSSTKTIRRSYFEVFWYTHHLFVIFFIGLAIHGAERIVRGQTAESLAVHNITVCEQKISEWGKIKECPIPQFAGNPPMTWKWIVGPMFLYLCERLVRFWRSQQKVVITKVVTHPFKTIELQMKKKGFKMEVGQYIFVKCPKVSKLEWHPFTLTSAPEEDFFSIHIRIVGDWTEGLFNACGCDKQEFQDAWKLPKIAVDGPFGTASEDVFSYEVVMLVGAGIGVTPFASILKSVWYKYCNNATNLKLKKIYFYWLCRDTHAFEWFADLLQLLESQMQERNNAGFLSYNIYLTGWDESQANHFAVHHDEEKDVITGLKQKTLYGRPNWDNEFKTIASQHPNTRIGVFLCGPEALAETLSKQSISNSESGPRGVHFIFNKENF
NADPH oxidase 4 (Homo sapiens), sequence (Q9NPH5 whole entry, looked up): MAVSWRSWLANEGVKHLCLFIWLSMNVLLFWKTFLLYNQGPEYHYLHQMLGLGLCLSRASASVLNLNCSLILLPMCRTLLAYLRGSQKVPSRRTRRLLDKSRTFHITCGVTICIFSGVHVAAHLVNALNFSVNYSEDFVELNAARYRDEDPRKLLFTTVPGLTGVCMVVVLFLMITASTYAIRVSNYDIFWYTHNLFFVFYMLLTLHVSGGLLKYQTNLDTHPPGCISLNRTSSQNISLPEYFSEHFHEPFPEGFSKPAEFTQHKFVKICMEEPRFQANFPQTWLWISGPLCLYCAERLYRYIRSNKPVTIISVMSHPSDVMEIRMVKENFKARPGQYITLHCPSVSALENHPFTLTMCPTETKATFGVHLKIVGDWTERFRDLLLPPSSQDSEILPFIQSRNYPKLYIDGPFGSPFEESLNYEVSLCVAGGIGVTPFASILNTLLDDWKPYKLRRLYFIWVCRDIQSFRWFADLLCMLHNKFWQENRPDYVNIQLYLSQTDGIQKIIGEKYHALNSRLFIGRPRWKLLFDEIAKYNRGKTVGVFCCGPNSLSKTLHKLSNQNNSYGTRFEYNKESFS
Streptavidin (Streptomyces avidinii), sequence (P22629 whole entry, looked up): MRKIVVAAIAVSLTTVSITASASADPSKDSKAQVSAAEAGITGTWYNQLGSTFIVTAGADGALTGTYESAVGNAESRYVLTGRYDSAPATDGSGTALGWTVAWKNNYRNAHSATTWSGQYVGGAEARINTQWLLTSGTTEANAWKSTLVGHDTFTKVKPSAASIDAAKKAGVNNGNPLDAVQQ

Take `COc1cc2c(cc1O)C=[N+](C)CC2`: the composite z-score in experiment [1] is 0.182; in experiment [6] it was -0.306; in experiment [7], -0.152; in the experiment with Torsin-1A (Homo sapiens) [8] it was -1.31; with Torsin-1A (Homo sapiens) [9], -1.25; in experiment [10], 1.65. The same molecule gave a composite z-score in experiment [12] of -0.147. The z-score in [2] was -1.29 (inactive); in [3], -0.527 (inactive); in [4] it was -0.438 (inactive); in experiment [5], -0.811 (inactive); in experiment [11], 1.13 (inactive); in [13], 2.39 (inactive). The z-score was -0.687 (inactive) in experiment [14]; 0.0284 (inactive) in [15]; -0.752 (inactive) in experiment [16]; 2.42 in [17]; -3.74 (inactive) in experiment [18]; -2.03 (inactive) in experiment [19]. In addition, the z-score in [20] was -2.13.
With `CCOC(=O)[C@H]1CC=C2C(=O)Oc3ccc(Br)cc3[C@@H]21`, the composite z-score in experiment [1] was -0.707; in [6], 0.307; in [7], -0.128; with Torsin-1A (Homo sapiens) [8] it was 0.0083; with Torsin-1A (Homo sapiens) [9], 0.127; in experiment [10], -0.968. Moreover, the composite z-score in experiment [12] came to 0.035. Besides, the z-score in experiment [2] is -0.87 (inactive); in experiment [3] it was -0.301 (inactive); in [4], 0.0331 (inactive); in experiment [5], 34.1 (active); in experiment [11], -0.704 (inactive); in experiment [13] it was 1.79 (inactive). The z-score is 1.03 (inactive) in [14]; -0.0107 (inactive) in experiment [15]; 0.756 (inactive) in [16]; -0.747 in [17]; -0.0356 (inactive) in experiment [18]; -1.75 (inactive) in experiment [19]. Moreover, the z-score in [20] is -0.445.
In the case of `COc1cc2c(cc1O)C(C)N(C)CC2` (stereo not given), the composite z-score in [1] is -0.0967; in experiment [6], 0.0031; in experiment [7], -0.0468; with Torsin-1A (Homo sapiens) [8] it was -0.638; in the experiment with Torsin-1A (Homo sapiens) [9], -0.744; in [10], -0.12. The composite z-score in experiment [12] worked out at 0.026. Moreover, the z-score in [2] is 0.639 (inactive); in experiment [3] it was 0.67 (inactive); in [4] it was 0.0655 (inactive); in experiment [5], -0.497 (inactive); in [11] it was 1.01 (inactive); in experiment [13], 0.726 (inactive). Moreover, the z-score in experiment [14] was 0.0698 (inactive); in [15] it was -0.306 (inactive); in experiment [16], 0.107 (inactive); in experiment [17], -0.0939; in experiment [18] it was -2.93 (inactive); in experiment [19], -1.92 (inactive). For the same molecule, the z-score in [20] was -2.86.
Take `COC(=O)[C@@]1(Cc2ccccc2)[C@H]2c3cc(C(=O)N(C)C)[nH]c3C[C@H]2CN1C(=O)c1ccccc1`: the composite z-score is 0.155 in experiment [1]; -0.033 in experiment [6]; -0.147 in [7]; -0.816 in the experiment with Torsin-1A (Homo sapiens) [8]; -0.317 with Torsin-1A (Homo sapiens) [9]; -0.836 in experiment [10]. For the same molecule, the composite z-score in experiment [12] turned out to be 0.802. In addition, the z-score was -0.167 (inactive) in experiment [2]; -0.0166 (inactive) in [3]; -0.368 (inactive) in experiment [4]; -0.897 (inactive) in experiment [5]; -1.41 (inactive) in [11]; 1.11 (inactive) in experiment [13]. Also, the z-score in [14] was 0.322 (inactive); in experiment [15] it was 0.337 (inactive); in experiment [16], 0.766 (inactive); in [17], -0.519; in experiment [18], 0.434 (inactive); in [19] it was 0.0256 (inactive). Moreover, the z-score in [20] was -3.03.
As for `CN1CCC(c2ccc(CO)cc2)=CC1c1cccs1` (stereo not given), the composite z-score is -0.113 in experiment [1]; -0.511 in [6]; -0.154 in [7]; 0.175 in the experiment with Torsin-1A (Homo sapiens) [8]; 0.367 in the experiment with Torsin-1A (Homo sapiens) [9]; 1.7 in experiment [10]. In addition, in experiment [12], the composite z-score was -0.0111. For the same molecule, the z-score in experiment [2] was -1.33 (inactive); in experiment [3] it was 0.196 (inactive); in experiment [4], 2.8 (inactive); in experiment [5], 0.158 (inactive); in experiment [11] it was -0.0115 (inactive); in [13], 5.23 (inactive). The z-score is 0.366 (inactive) in [14]; 0.377 (inactive) in experiment [15]; 0.528 (inactive) in experiment [16]; -0.594 in experiment [17]; -0.822 (inactive) in [18]; -1.01 (inactive) in [19]. Further, the z-score in [20] is -1.21.
For the molecule `C[C@@H]1OC=C2[C@@H](O)[C@H]3O[C@H]3C(=O)[C@]23[C@H]1[C@H]1C2=C([C@@H](O)[C@H]4O[C@H]4C2=O)[C@@H]3O[C@@H]1C`, the composite z-score in [1] is -0.0894; in experiment [6], -0.0542; in [7] it was -0.206; in the experiment with Torsin-1A (Homo sapiens) [8], 0.924; in the experiment with Torsin-1A (Homo sapiens) [9] it was 0.419; in experiment [10], 0.881. Moreover, the composite z-score in experiment [12] was -0.27. Moreover, the z-score was 0.612 (inactive) in experiment [2]; 0.389 (inactive) in experiment [3]; 1.01 (inactive) in [4]; 1.04 (inactive) in [5]; -0.418 (inactive) in experiment [11]; -0.531 (inactive) in experiment [13]. The z-score is 0.407 (inactive) in [14]; -0.655 (inactive) in experiment [15]; 0.0502 (inactive) in experiment [16]; 0.0176 in experiment [17]; 1.2 (inactive) in experiment [18]; 0.214 (inactive) in experiment [19]. In addition, in experiment [20], the z-score is -0.31.
For the molecule `COC(=O)[C@@]1(Cc2ccc(F)cc2)[C@H]2c3cc(C(=O)N(C)C)[nH]c3C[C@H]2CN1C(=O)c1ccccc1`, the composite z-score in [1] was 0.163; in [6], 0.134; in experiment [7] it was 0.143 [setting not given]; in the experiment with Torsin-1A (Homo sapiens) [8], 0.181; with Torsin-1A (Homo sapiens) [9], 0.252; in experiment [10], -0.879. Moreover, in [12], the composite z-score is 0.0738 [setting not given]. Besides, the z-score is -0.108 [setting not given] (inactive) in [2]; 0.208 (inactive) in experiment [3]; -0.754 [setting not given] (inactive) in [4]; -0.0669 [setting not given] (inactive) in experiment [5]; -0.652 [setting not given] (inactive) in experiment [11]; 1.37 [setting not given] (inactive) in [13]. For the same molecule, the z-score in experiment [14] is 0.0978 [setting not given] (inactive); in [15], 0.219 [setting not given] (inactive); in experiment [16] it was 0.641 [setting not given] (inactive); in experiment [17] it was -0.393; in experiment [18], 0.33 [setting not given] (inactive); in experiment [19], 0.502 [setting not given] (inactive). The z-score in experiment [20] was -0.936.
